Test results from PubChem BioAssay AID1159580 (chemical genetic matrix, 2015).
Where “and” joins values, the source holds several entries; their conditions need not be identical. Equal values may be shown once. The whole screen tested about 5,500 compounds, of which about 2,000 (36%) were called active. Another 18% or so got no clear call; they are omitted. Rule as the data show it: active = normalized growth mostly below about 0.91 (no sharp cut-off); inconclusive = no clear call, values can overlap the other calls; inactive = mostly above about 0.92. The list shows a part of the results.

Assay: chemical genetic growth profiling, strain panel (AID 1159580);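 also: tested at 20 µM; growth read once vehicle control cultures reached saturation at 30 °C; 1 = growth at the plate median or of vehicle wells; lower values mean less growth of the strain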
Conditions: S. cerevisiae deletion strains, growth OD

Measured: normalized growth

CN1C2CCC1CC(OC(c1ccccc1)c1ccccc1N)C2 (stereo unspecified)
inactive: locus YAL013W, strain DEP1, stronger effect = lower value 0.993 | locus YAL021C, strain ccr4, stronger effect = lower value 0.985 | locus YAL026C, strain drs2, stronger effect = lower value 1.01 | locus YAL030W, strain snc1, stronger effect = lower value 0.994 | locus YAL040C, strain CLN3, stronger effect = lower value 1.01 | locus YBL061C, strain skt5, stronger effect = lower value 0.995 | locus YBR009C, strain hhf1, stronger effect = lower value 0.998 | locus YBR021W, strain FUR4, stronger effect = lower value 0.993 | locus YBR023C, strain chs3, stronger effect = lower value 0.989 | locus YBR171W, strain sec66, stronger effect = lower value 1 | locus YBR229C, strain ROT2, stronger effect = lower value 0.998 | locus YBR231C, strain swc5, stronger effect = lower value 1 | locus YBR279W, strain paf1, stronger effect = lower value 1 | locus YCL011C, strain gbp2, stronger effect = lower value 1 | locus YCL016C, strain dcc1, stronger effect = lower value 0.994 | locus YCL029C, strain bik1, stronger effect = lower value 1.03 | locus YCL061C, strain MRC1 (second series), stronger effect = lower value 1 | locus YCL061C, strain MRC1, stronger effect = lower value 0.997 | locus YCL069W, strain vba3, stronger effect = lower value 1 | locus YCR088W, strain abp1, stronger effect = lower value 0.997 | locus YDL005C, strain med2, stronger effect = lower value 0.99 | locus YDL035C, strain GPR1, stronger effect = lower value 1.01 | locus YDL040C, strain nat1, stronger effect = lower value 0.991 | locus YDL074C, strain BRE1, stronger effect = lower value 1 | locus YDL101C, strain DUN1, stronger effect = lower value 1.01 | locus YDL134C, strain PPH21, stronger effect = lower value 1.01 | locus YDL185W, strain tfp1, stronger effect = lower value 1.01 | locus YDL192W, strain arf1, stronger effect = lower value 1.02 | locus YDR001C, strain nth1, stronger effect = lower value 1.01 | locus YDR069C, strain doa4, stronger effect = lower value 1 | locus YDR101C, strain arx1, stronger effect = lower value 1.01 | locus YDR137W, strain rgp1, stronger effect = lower value 0.98 | locus YDR150W, strain NUM1, stronger effect = lower value 1.01 | locus YDR159W, strain sac3, stronger effect = lower value 1 | locus YDR162C, strain NBP2, stronger effect = lower value 1 | locus YDR195W, strain ref2 0.976 | locus YDR297W, strain sur2, stronger effect = lower value 1.01 | locus YDR318W, strain mcm21, stronger effect = lower value 1.01 | locus YDR334W, strain swr1, stronger effect = lower value 1 | locus YDR335W, strain msn5, stronger effect = lower value 0.996 | locus YDR363W, strain ESC2, stronger effect = lower value 0.962 | locus YDR388W, stronger effect = lower value 1.01 | locus YDR392W, strain spt3, stronger effect = lower value 1.01 | locus YDR502C, strain sam2, stronger effect = lower value 1.01 | locus YEL003W, strain gim4, stronger effect = lower value 1.01 | locus YEL037C, strain rad23, stronger effect = lower value 1 | locus YEL061C, strain CIN8 (second series), stronger effect = lower value 1.03 | locus YEL061C, strain CIN8, stronger effect = lower value 1 | locus YER002W, strain NOP16, stronger effect = lower value 1 | locus YER015W, strain faa2, stronger effect = lower value 0.987 | locus YER016W, strain bim1, stronger effect = lower value 0.991 | locus YER110C, stronger effect = lower value 1.01 | locus YER111C, strain swi4, stronger effect = lower value 0.989 | locus YER155C, strain BEM2 (second series), stronger effect = lower value 0.988 | locus YER155C, strain BEM2, stronger effect = lower value 0.996 | locus YER167W, strain BCK2, stronger effect = lower value 1.02 | locus YFR010W, strain ubp6, stronger effect = lower value 0.996 | locus YGL078C, strain dbp3, stronger effect = lower value 1.01 | locus YGL086W, strain mad1, stronger effect = lower value 1.01 | locus YGL167C, strain pmr1, stronger effect = lower value 0.999 | locus YGL173C, strain kem1, stronger effect = lower value 0.999 | locus YGL227W, strain vid30, stronger effect = lower value 0.991 | locus YGL240W, strain doc1, stronger effect = lower value 0.997 | locus YGL248W, strain PDE1, stronger effect = lower value 1.01 | locus YGL253W, strain hxk2, stronger effect = lower value 0.998 | locus YGR078C, strain PAC10, stronger effect = lower value 1.01 | locus YGR135W, strain pre9, stronger effect = lower value 1.01 | locus YGR229C, strain SMI1, stronger effect = lower value 0.992 | locus YGR252W, strain gcn5, stronger effect = lower value 1 | locus YHR013C, strain ard1, stronger effect = lower value 0.979 | locus YHR027C, strain rpn1, stronger effect = lower value 0.999 | locus YHR030C, strain SLT2, stronger effect = lower value 1.01 and 0.978 | locus YHR079C, strain IRE1 (second series), stronger effect = lower value 1.01 | locus YHR079C, strain IRE1, stronger effect = lower value 0.991 | locus YHR094C, strain hxt1, stronger effect = lower value 1.01 | locus YHR129C, strain ARP1, stronger effect = lower value 1.01 | locus YHR142W, strain chs7, stronger effect = lower value 1 | locus YHR200W, strain rpn10, stronger effect = lower value 1.02 | locus YIL066C, strain RNR3, stronger effect = lower value 0.994 | locus YIL073C, strain SPO22, stronger effect = lower value 1.05 | locus YIL125W, strain kgd1, stronger effect = lower value 1 | locus YIR030C, strain dcg1, stronger effect = lower value 1.01 | locus YJL092W, strain hpr5, stronger effect = lower value 1.01 | locus YJL095W, strain BCK1 (second series), stronger effect = lower value 1.01 | locus YJL095W, strain BCK1, stronger effect = lower value 1 and 0.969 | locus YJL115W, strain asf1, stronger effect = lower value 0.997 | locus YJL129C, strain trk1, stronger effect = lower value 1.01 | locus YJL134W, strain LCB3, stronger effect = lower value 1.01 | locus YJL154C, strain vps35, stronger effect = lower value 1 | locus YJL164C, strain tpk1, stronger effect = lower value 1 | locus YJL166W, strain qcr8, stronger effect = lower value 1.02 | locus YJL168C, strain set2, stronger effect = lower value 1.01 | locus YJL187C, strain SWE1 (second series), stronger effect = lower value 1.01 | locus YJL187C, strain SWE1, stronger effect = lower value 0.998 | locus YJR043C, strain POL32, stronger effect = lower value 1.02 | locus YJR066W, strain TOR1, stronger effect = lower value 0.926
